Screening results (PubChem)
FBW7 act = human FBW7 E3 ligase activation, primary screen | AID 1259310 | 650,000 compounds, 0.13% hits | AlphaScreen FBW7–phospho-cyclin E peptide binding, activator screen | Q969H0 | normalized activity (activation), % at 26.1 µM; in the data active = normalized activity above about 1.9%;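 note: purified mutant Fbw7 with reduced substrate affinity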
MITF inh = inhibitors of human MITF; 650,000 compounds, 0.91% hits; inhibition, % at 2.6 µM; AlphaScreen MITF homodimerization, bead proximity signal; in the data active = inhibition above about 50%;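 note: 0% = vehicle wells with protein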
TEAD-YAP block = TEAD-YAP interaction inhibition; 640,000 compounds, 1.4% hits; AID 1259422; inhibition, % at 9.12 µM; HEK-TIYL cells, TEAD-Gal4/YAP UAS-luciferase luminescence; in the data active = inhibition above about 32%;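 note: 0% = median of test compound wells and 100% = reference inhibitor wells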
GPR151 ag = activates the human receptor GPR151; 650,000 compounds, 1% hits; PathHunter beta-arrestin GPR151 cells, luminescence; Q8TDV0; activation, % at 11.2 µM; AID 1508602; in the data active = activation above about 4.9%;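 note: 0% = median of compound wells and 100% = cells with positive control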
GPR151 conf act = human GPR151 activation, confirmation screen; 6,700 tested, under 10 active; AID 1508609; GPR151 PathHunter beta-arrestin cells, luminescence, 90 min; % of EA-reagent control over plate median; shares compounds with GPR151 ag; activation, % at 11.2 µM;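 active = mean percent activation across replicates above the confirmation screen cutoff of 4.91%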
GPR119 ag = GPR119 activation, counter-screen for GPR151 activators | shares compounds with GPR151 ag | GPR119 PathHunter beta-arrestin cells, luminescence, 90 min; 0 = compound-well median, 100 = enzyme-acceptor control | activation, % at 11.2 µM | 6,700 compounds, 0.3% hits;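 active = mean percent activation in the counterscreen above 29.09%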;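 note: counterscreen on off-target GPR119 to flag nonselective hits from the GPR151 activator screen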
Target sequence (Q8TDV5 whole entry, looked up): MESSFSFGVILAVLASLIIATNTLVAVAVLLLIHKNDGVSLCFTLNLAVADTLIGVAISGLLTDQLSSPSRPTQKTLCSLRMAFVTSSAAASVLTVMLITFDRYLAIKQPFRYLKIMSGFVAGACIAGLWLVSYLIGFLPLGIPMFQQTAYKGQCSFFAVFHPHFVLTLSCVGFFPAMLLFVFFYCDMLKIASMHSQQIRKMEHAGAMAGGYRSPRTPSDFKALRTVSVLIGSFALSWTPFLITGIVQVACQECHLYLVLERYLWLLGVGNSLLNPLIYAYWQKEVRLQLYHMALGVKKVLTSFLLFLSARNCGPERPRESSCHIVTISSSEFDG
Active calls of the source: *; . = no result given; ! = not active in a repeat. Only some compounds are listed: those with a hit (about 3.5% of all), similar ones and a draw of the others.

SMILES | FBW7 act | MITF inh | TEAD-YAP block | GPR151 ag | GPR151 conf act | GPR119 ag
FC(F)(F)c1ccc(NC2=NCCC2)cc1 | 0 | 19 | -8 | 0 | . | .
c1ccc(Nc2nc(Nc3ccc(N4CCOCC4)cc3)nc3c2ncn3-c2ccsc2)cc1 | 0 | 9 | 11 | 0 | . | .
COc1ccc(NC(=O)c2cc3nc(-c4ccco4)cc(C(F)(F)F)n3n2)c(OC)c1 | 0 | 17 | 7 | 3 | . | .
CCCn1cc(NC(=O)C2CC(c3c(OCOC)ccc4ccccc34)=NO2)cn1 (configuration not stated) | 0 | -21 | 7 | 0 | . | .
O=S(=O)(NN=C1CCCCCC1)c1ccccc1 | 0 | 3 | 11 | 15* | -1 | -6
COc1ccc(C2C(C(C)=O)=C(C)N=c3s/c(=C/c4ccc(OCc5cccc6ccccc56)cc4)c(=O)n32)cc1 (configuration not stated) | 0 | 3 | 5 | 1 | . | .
COC(=O)CN1C(c2ccc(Cl)cc2)=Nc2ccc(Br)cc2C1c1ccccc1 (configuration not stated) | 0 | 14 | 6 | -1 | . | .
O=[N+]([O-])c1cccc(S(=O)(=O)NC23CC4CC(CC(C4)C2)C3)c1 | 0 | 4 | 1 | 5.3* | 1 | 14
CCOC(=O)c1ccccc1NC(=O)n1ncc2cc(Cl)ccc21 | 0 | -2 | -9 | 0 | . | .
O=c1oc2cc(O)ccc2cc1-c1ccc([N+](=O)[O-])cc1 | 1 | 16 | 28 | -6 | . | .
COc1ccc(S(=O)(=O)N(C)CC(=O)Nc2cccc(OC)c2)cc1 | 0 | 9 | -1 | 6.2* | 0 | -10
CCOc1ccc(NC(=O)CSc2cn(Cc3cccc(F)c3)c3ccccc23)cc1 | 0 | 11 | -5 | 18* | 0 | 4
COc1ccc(CCNc2ncnc3nc(Nc4ccc(-n5ccnc5)cc4)[nH]c23)cc1 | 0 | 20 | -7 | -2 | . | .
COc1ccc(CCNc2ncnc3nc(-c4cccc(N)c4)[nH]c23)cc1 | 0 | 7 | 6 | 5.2* | 1 | 3
COc1cccc(OC)c1OCC(O)CN1CCN(c2ccccc2)CC1 (configuration not stated) | 0 | 6 | -4 | 6.3* | 0 | 16
Cc1cc(C)n2c(SCCO)nnc2n1 | 0 | 8 | 10 | 5.6* | 0 | -6
C=COCCNC(=O)C(=O)Nc1ccc(C)c(C)c1 | 0 | -5 | -24 | 0 | . | .
CC/C(C)=C(\C#N)c1nc2ccccc2[nH]1 | 0 | -5 | -44 | 5.7* | 1 | 11
Cc1ccc(-c2oc3ccccc3c(=O)c2OC(=O)CN2C(=O)c3ccccc3C2=O)cc1 | 0 | 20 | -17 | 11* | -1 | -6
Cc1ccccc1CNC(=O)c1ccc([N+](=O)[O-])cc1 | 1 | -1 | 0 | 0 | . | .
O=C(O)CCC(NCC(O)Cn1c2ccccc2c2ccccc21)C(=O)O (configuration not stated) | 0 | -16 | 2 | 5.6* | 2 | 16
CC(=O)c1ccc(N2CCN(C(=O)Cc3ccc([N+](=O)[O-])cc3)CC2)cc1 | 0 | -1 | -5 | 0 | . | .
CCc1ccc(CNCc2cc(NC(=O)c3ccccn3)cc(C(=O)N(C)C)c2)cc1 | 0 | -5 | 2 | 10* | 1 | 10
Cc1[nH]c2ccccc2c1SCCNC(=O)c1ccc(N2C(=O)CCC2=O)cc1 | 0 | -2 | 7 | 6.2* | -1 | 2
CCCCC(c1nnnn1Cc1ccco1)N1CCN(C(=O)c2ccco2)CC1 (configuration not stated) | 0 | 4 | 0 | 20* | 0 | 4
SMILES | FBW7 act | MITF inh | TEAD-YAP block | GPR151 ag | GPR151 conf act | GPR119 ag
FC(F)(F)c1cccc(CNc2nc(Nc3ccncn3)nc3nc[nH]c23)c1 | 0 | 2 | -6 | 2 | . | .
CC(C)(C)c1[nH]nc2c1C(c1ccc(Br)s1)C(C#N)=C(N)O2 (configuration not stated) | 0 | 7 | 7 | 0 | . | .
Cc1ccc2nc(-c3ccc(C)c(C)c3)cc(C(=O)OCC(=O)c3ccc([N+](=O)[O-])cc3)c2c1 | 0 | 7 | 4 | 5.6* | 0 | 7
O/N=C/c1cn(-c2ccccc2)nc1-c1ccc(F)cc1 | 1 | 19 | -5 | 6.0* | -1 | -15
O=[N+]([O-])c1cnc(Nc2cccc3nonc23)c([N+](=O)[O-])c1 | -1 | -4 | 12 | 0 | . | .
CC(C)CCN1CCN2C(=O)[C@H]3CCCN3C(=O)[C@H]2C1 | 0 | 13 | -5 | -1 | . | .
Cc1ccc(CNC(=O)c2cc3c(=O)n4cccc(C)c4nc3n(C)c2=N)cc1 | 0 | 6 | 1 | 11* | 0 | 0
C=CCOC(=O)COc1ccc2c(CCC)cc(=O)oc2c1 | 0 | 12 | 7 | 5.8* | -1 | -8
COc1ccc(C(=O)Nc2ccc(C(=O)N/N=C/c3ccc(O)cc3O)cc2)cc1 | 0 | -3 | -6 | 8.6* | 0 | 3
CCOc1ccccc1CN1CCN(Cc2cc(F)cc(F)c2)CC1CCO (configuration not stated) | 0 | 6 | -1 | 0 | . | .
COc1cc(Nc2nc(NCCCN3CCCC3=O)nc3c2ncn3-c2ccsc2)cc(OC)c1OC | 0 | 8 | 14 | -2 | . | .
Cc1ccc(-c2nc(NCc3ccccc3)c3ccccc3n2)cc1 | 0 | -5 | -12 | -2 | . | .
O=C(NN=C1CCN(Cc2ccccc2)CC1)c1ccc(O)cc1 | 0 | 4 | -12 | 0 | . | .
Nc1nc(-c2cccnc2)nn1C(=O)c1ccc(Cl)cc1 | 0 | 4 | -11 | -1 | . | .
COc1ccc(/C=C/C(=O)Nc2cc([N+](=O)[O-])ccc2OC)cc1Br | 0 | 15 | 3 | 5.4* | 1 | 0
COc1cccc(OC)c1C(=O)Nc1ccc(Br)cn1 | 0 | -11 | -7 | 15* | -1 | 4
CCCSc1ncccc1C(=O)Nc1c(C)noc1C | 0 | 4 | -2 | 7.4* | 0 | -6
O=C(CCc1nnc(Cc2ccc3c(c2)OCO3)o1)NCCCC1CCCC1 | 0 | 0 | -2 | 6.9* | -1 | -1
COc1ccccc1CNC(=O)CN(c1cc(C(F)(F)F)ccc1Cl)S(C)(=O)=O | 0 | 3 | -6 | 7.6* | 0 | 9
NC(=O)CC(c1ccccc1)c1ccc2c(c1)OCO2 (configuration not stated) | 0 | 0 | 12 | 6.4* | 0 | 6
COc1ccccc1NC(=O)CCCc1nc(-c2ccc(C)cc2)no1 | 0 | 5 | 10 | 0 | . | .
Cc1nc2nc(C(F)(F)F)[nH]n2c(=O)c1Cc1ccccc1 | 0 | -3 | -2 | 8.1* | 0 | 0
Cc1ccc(Cn2cnc3ccccc32)cc1 | 0 | 18 | 17 | 1 | . | .
